# Screening data from PubChem BioAssay.
# CHO-K1 Ca antag – M1 antagonist counterscreen hit in parental CHO-K1 cells | AID 602250 | inhibition, % at 3 µM | 0.6% of 360,000 active | ATP-induced calcium, Fluo-8 fluorescence;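 active means inhibition above a per-plate cutoff, the plate's mean sample inhibition plus 3 SD, cut at about 24% in these data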;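 further: 0% = DMSO plus EC80 ATP and 100% = DMSO alone without ATP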
# CHRM1 PAM – human CHRM1 positive allosteric modulation. CHO-K1 hM1, Fluo-8 calcium fluorescence, ACh EC20; 0% = ACh EC20, 100% = maximal ACh. activation, % at 3 µM. 0.088% of 360,000 active. AID 588819; in the data active means activation above about 19%, passing the limit was not always enough
# Target sequence (P11229 whole entry, looked up): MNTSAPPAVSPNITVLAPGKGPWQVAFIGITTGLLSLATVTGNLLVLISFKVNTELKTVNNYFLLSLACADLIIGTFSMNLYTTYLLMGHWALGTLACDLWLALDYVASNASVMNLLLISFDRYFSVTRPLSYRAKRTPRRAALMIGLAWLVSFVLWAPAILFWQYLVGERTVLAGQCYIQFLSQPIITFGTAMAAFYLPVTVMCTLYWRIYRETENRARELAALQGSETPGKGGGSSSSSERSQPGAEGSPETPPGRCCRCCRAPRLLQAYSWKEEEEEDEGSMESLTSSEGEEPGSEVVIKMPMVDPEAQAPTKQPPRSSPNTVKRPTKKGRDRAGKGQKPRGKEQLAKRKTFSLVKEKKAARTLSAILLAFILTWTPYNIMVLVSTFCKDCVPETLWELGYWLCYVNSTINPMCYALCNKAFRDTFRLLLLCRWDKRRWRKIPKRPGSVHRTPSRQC
# M1 ag – activates human CHRM1 receptor | P11229 | CHO-K1 hM1, Fluo-8 calcium fluorescence, agonist mode; 0% DMSO, 100% acetylcholine EC100 | activation, % at 3 µM | 0.33% of 360,000 active | AID 588814;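 active means activation above the run's mean compound activation plus 3 SD, cut at about 16% in these data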;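 further: peak over basal fluorescence ratio within a 140 s kinetic read after compound addition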
# M1 PAM parental – nonselective activator or artifact in parental CHO-K1 calcium assay. 0.02% of 360,000 active. activation, % at 3 µM. AID 602247. ATP EC20, Fluo-8 calcium fluorescence; 0% at ATP EC20, 100% at ATP max;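 active means activation above the run cutoff, the mean activation of all test compounds plus 3 SD, cut at about 40% in these data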;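 further: peak over basal fluorescence ratio in a 140 s read after ATP addition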
# M1 antag – human CHRM1 antagonism | inhibition, % at 3 µM | CHO-K1 hM1, Fluo-8 calcium fluorescence, ACh EC80 antagonist | AID 588852 | 1.3% of 360,000 active | P11229;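 active means percent inhibition above its own plate's cutoff, namely the mean of that plate's compound wells plus 3 SD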;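 further: peak over basal fluorescence ratio during 140 s after agonist addition; 0% = ACh EC80 plus DMSO and 100% = DMSO alone without agonist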
# M1 ag parental – counter-screen for M1 agonists: effect in parental CHO-K1 cells; activation, % at 3 µM; AID 602248; Fluo-8 calcium fluorescence; scaled to maximal ATP response, vehicle zero; 0.48% of 360,000 active; in the data active means activation above about 15%;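 further: untransfected CHO-K1 host cells lacking M1 receptor as counterscreen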
# The depositor's hits bear a star. An excerpt weighted towards active compounds, which were near 2.3% of everything screened.
SMILES,CHO-K1 Ca antag,CHRM1 PAM,M1 ag,M1 PAM parental,M1 antag,M1 ag parental
C=CCNC(=O)C1CC1(c1cccc(C)c1)c1cccc(C)c1 (centres undefined),2,13,1,6,0,0
CN(C(=O)CSc1nnc(Cc2cccs2)n1C1CC1)C1CCS(=O)(=O)C1 (centres undefined),19,12,-6,10,-12,-1
Cc1ccc(OCC(=O)Nc2ccc3c(c2)OCO3)c([N+](=O)[O-])n1,-1,3,-8,20,-7,1
Clc1ccc(CCNc2ncnc3nc[nH]c23)cc1,30*,-21,6,-3,30*,13
Cc1ncc(CN2CCCC(C(=O)Nc3ccc(-c4cccc(F)c4)cc3)C2)n1C (centres undefined),2,-18,-3,1,32*,5
COC(=O)c1cc(C(=O)OCC(=O)c2ccc3c(c2)NC(=O)CO3)cc([N+](=O)[O-])c1,14,3,-2,-27,-10,0
CCCN(CCC)S(=O)(=O)c1ccc(C(=O)Nc2c(C)n(C)n(-c3ccccc3)c2=O)cc1,-15,0,-6,13,39*,0
O=C(NCCCN1CCOCC1)c1ccc2c(c1)N(Cc1c(F)cccc1Cl)C(=O)CS2,-1,-33,-11,-13,100*,2
CC(CN(C)C)CN1c2ccccc2CCc2ccccc21 (centres undefined),8,-26,-4,8,98*,1
CCCN1CCN(CCCNC(=O)c2ccc3c(Cl)c4c(nc3c2)CCCC4)CC1,-17,-29,-14,-3,34*,0
Cc1ccc(OCC(=O)Nc2ccc(C)c(F)c2)c([N+](=O)[O-])n1,2,3,-6,-4,-8,3
COc1ccc(CNC(=O)C[C@H]2C[C@H](C(=O)N3CCCCC3)[C@@]3(CCc4ccccc4)c4[nH]c5ccc(Cl)cc5c4CCN3C2=O)cc1OC,-20,4,-2,2,-10,1
O=C(/C=C/c1cn(-c2ccccc2)nc1-c1ccccc1)Nc1ccc(C(=O)O)cc1,-3,-21,-5,2,98*,0
CCCC(C)C(=O)Nc1nnc(CCc2ccccc2)s1 (centres undefined),7,18,1,-8,-14,0
Fc1ccc2[nH]c3c(N4CCN(c5ccccc5)CC4)ncnc3c2c1,27*,-18,7,-5,54*,11
O=C(O)c1ccc(S(=O)(=O)NCC2CCCO2)cc1 (centres undefined),-6,4,-4,14,-11,0
Cc1ccc(NC(=O)C(C)Sc2nc(-c3ccccc3)cc(=O)[nH]2)cc1 (centres undefined),-8,7,-1,2,0,0
C[C@@H]1CN([C@H](C)CO)C(=O)CCCn2nncc2CO[C@H]1CN(C)Cc1ccc(C(F)(F)F)cc1,6,5,-7,0,10,-1
CCc1c(C(=O)N/N=C/c2ccco2)nnn1-c1nonc1N,10,3,3,7,-8,0
Cc1ccc(S(=O)(=O)N2CCC(C(=O)N/N=C/c3ccncc3)CC2)cc1,24*,2,-4,-8,-2,-1
CN(CC(=O)Nc1ccc(F)c(F)c1F)C(=O)c1nn(Cc2ccccc2)c(=O)c2ccccc12,-5,0,-5,13,1,2
COc1cc(CN(C)CC2CCCN(CCc3cccc(C(F)(F)F)c3)C2)ccc1O (centres undefined),-12,-29,-9,7,49*,0
CCCCCCN1C[C@H](O)[C@@H](n2cc(C3CC3)nn2)C[C@@H]1c1ccc(OC)cc1,-20,0,-7,20,0,1
CCCCCc1ccc(OCCOCCn2c[n+](C)c3ccccc32)c(CCCCC)c1,10,-30,3,18,79*,0
Cc1ccccc1OCCCCc1c(C)n[nH]c1C,15,-13,-2,-4,29*,9
SMILES,CHO-K1 Ca antag,CHRM1 PAM,M1 ag,M1 PAM parental,M1 antag,M1 ag parental
COc1ccc(N2CCN(C(=O)C3CC(=O)N(c4ccc(C)cc4)C3)CC2)cc1 (centres undefined),-18,3,-2,18,-6,0
COCCN(Cc1ccccc1)C(=O)Cc1ccc(OC)c(S(=O)(=O)N2CCOCC2)c1,-7,4,-1,12,-10,2
O=C(CSc1nc(=O)n(CCCN2CCOCC2)c2c1CCCC2)Nc1cccc([N+](=O)[O-])c1,-1,-16,-9,12,26,4
Cc1occc1C(=O)NNC(=O)c1ccccc1[N+](=O)[O-],-7,14,-1,11,-12,0
Cc1c(C(=O)NC(=S)Nc2ccc(NC(=O)c3cccs3)cc2)cccc1[N+](=O)[O-],2,-15,2,9,33*,6
Cn1c(CCNC(=O)c2ccccc2F)nnc1SCc1nc2ccccc2c(=O)[nH]1,-31,30*,4,13,-46,0
CCCCN(C(=O)c1cc2c(s1)CCC2)c1c(N)n(CCC)c(=O)[nH]c1=O,-4,8,3,8,-18,3
CC(CCc1ccccc1)NC(=O)c1cccs1 (centres undefined),29*,23,11,-18,-38,0
COc1ccc(NS(=O)(=O)c2cccc(C(=O)NCC(c3ccccc3)N(C)C)c2)cc1 (centres undefined),3,-9,2,6,19,3
C[C@@H](NC(=O)Cn1cnc2c(NCc3ccccc3)ncnc21)c1cccc2ccccc12,2,9,48*,-4,-10,2
OCCNCc1cc(Br)ccc1OCc1ccc(Cl)cc1,-29,-5,23*,1,4,7
Cc1c(Cl)sn(-c2ccc(Cl)cc2)c1=O,5,-2,-3,-4,1,1
CCOC(=O)c1cnc(Cc2ccccc2)[nH]c1=O,-14,-9,-10,-8,25*,1
CCN(CC)c1ccc(C2C(C(=O)OC(C)C)C(=O)CC(C)(O)C2C(=O)OC(C)C)cc1 (centres undefined),7,-9,-1,5,30*,3
CC1(C(=O)NS(=O)(=O)c2ccc(Cl)cc2)CCN1C(=O)CCc1ccccc1 (centres undefined),0,8,-1,-1,-12,0
Cc1ccccc1C(=O)OC1CCCN(C)C1 (centres undefined),1,-11,-9,3,11,0
CN(C)S(=O)(=O)c1ccc(C(=O)OCC2CCCO2)cc1 (centres undefined),-8,2,-4,6,-1,1
CNCCC=C1c2ccccc2C=Cc2ccccc21,4,-25,-4,-3,98*,1
Cc1ccc(NC(=O)[C@@H]2CCCN2C(=O)c2cccs2)cc1S(=O)(=O)N1CCCCC1,-20,6,-8,23,-12,0
O=[N+]([O-])c1ccc(CN2CCC(Cc3ccccc3)CC2)cc1,-4,-26,-10,7,39*,0
CCN(C(=O)COC(=O)COc1ccc(Cl)c(C)c1)C1CCS(=O)(=O)C1 (centres undefined),-11,3,-3,13,-1,4
